# ATXN2 expr inh = ATXN2 expression inhibition; Potency, µM (highest dose often 57 µM), for the others: at the top dose activity change, negative = inhibition, actives largely listed as inhibitors; 0.72% of 360,000 active; HEK-293 ATXN2-luciferase reporter, luminescence, 24 h; AID 1745845; note: % is set by controls: 0 for no effect and ±100 for the full control effect; nearly all actives have a fitted effect of over 55% in size
#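 ATXN2-luciferase reporter cells (luciferase flanked by upstream and downstream ATXN2 gene portions) were treated 24 h at 37 °C with compounds at up to 57 uM. SteadyGlo luminescence gave expression; GF-AFC fluorescence gave viability.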
# 12-LOX inh = inhibitors of human 12S-lipoxygenase ALOX12; P18054; purified 12hLO, xylenol orange hydroperoxide absorbance; Potency, µM (doses to about 108 µM), for the others: top-dose activity change, negative = inhibition, actives largely listed as inhibitors; 1.1% of 580,000 active; AID 1671190; note: % is set by controls: 0 for no effect and ±100 for the full control effect
# Target sequence (P18054 whole entry, looked up): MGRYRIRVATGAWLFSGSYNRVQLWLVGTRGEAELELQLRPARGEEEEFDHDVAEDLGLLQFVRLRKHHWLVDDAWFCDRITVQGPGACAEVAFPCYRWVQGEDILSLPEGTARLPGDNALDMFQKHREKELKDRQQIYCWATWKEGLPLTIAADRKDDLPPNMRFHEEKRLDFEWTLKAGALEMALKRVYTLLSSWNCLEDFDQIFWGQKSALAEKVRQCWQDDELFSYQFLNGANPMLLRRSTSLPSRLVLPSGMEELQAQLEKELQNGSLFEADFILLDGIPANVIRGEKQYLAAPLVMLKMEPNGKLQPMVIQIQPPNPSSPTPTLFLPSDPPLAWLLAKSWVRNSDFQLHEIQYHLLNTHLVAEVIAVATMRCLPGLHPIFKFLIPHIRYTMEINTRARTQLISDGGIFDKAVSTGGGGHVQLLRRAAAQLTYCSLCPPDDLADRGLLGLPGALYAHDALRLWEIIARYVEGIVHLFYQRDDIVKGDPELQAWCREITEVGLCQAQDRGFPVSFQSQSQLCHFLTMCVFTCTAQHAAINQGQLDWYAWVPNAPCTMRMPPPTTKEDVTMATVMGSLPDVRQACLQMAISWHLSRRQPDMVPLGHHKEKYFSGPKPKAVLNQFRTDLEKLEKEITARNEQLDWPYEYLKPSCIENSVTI
#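 Purified human 12hLO at 150 nM in 25 mM Hepes, 0.01% Triton X-100, pH 7.0, preincubated 15 min at room temperature with compound. Reaction started with 40 uM arachidonic acid, 30 min at room temperature. Hydroperoxide measured by Fe-xylenol orange, 573/405 nm absorbance ratio.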
# S2 tox = cell viability loss in ATXN counter-screen | 0.49% of 400,000 active | AID 651635 | S2 cells (HEK-293 line with an ATXN2-luciferase reporter) viability, CellTiter-Fluor protease fluorescence, 24 h | Potency, µM (titrated, usually from 56.7 µM), hits mostly cytotoxic; note: nearly all actives have a fitted effect of over 40% in size
# TGFb SMAD3 inh = inhibitors of TGF-b signaling; Potency, µM (doses to about 46.1 µM), for inactives: top-dose activity, negative = inhibition, most hits filed as inhibitors; HepG2 CAGA-GFP TGF-b/SMAD3 reporter, GFP fluorescence, 18 h; TGF-beta stimulated, 500 pg/mL final; 1.2% of 410,000 active; AID 588855; note: % is set by controls: 0 for no effect and ±100 for the full control effect; nearly all actives have a fitted effect of over 65% in size
#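 Per well, imaged GFP fluorescence of HEPG2 CAGA-GFP cells gives the signal; cells get compound, then TGF-beta (500 pg/mL final), 18 h at 37 degrees C; %Activity versus -TGF-beta and +DMSO controls.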
# HepG2 tox = counter-screen for TGF-b inhibitors: cytotoxicity in HepG2 cells; 0.76% of 410,000 active; HepG2 CAGA-GFP viability, ATP luminescence, 18 h; AID 588856; Potency, µM (titrated, usually from 46.1 µM), without a hit: top-dose activity change, negative = cytotoxicity, actives largely listed as cytotoxic
#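 CellTiter-Glo luminescence gave cytotoxicity after 18 hours at 37 degrees C. The cells were HepG2 CAGA-GFP in 1% FBS DMEM, stimulated with 500 pg/mL TGF-beta after compound addition. %Activity was normalised to no-cell wells (complete cell-killing) and DMSO (no toxicity), and curves were fitted and classified.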
# * = called active by the depositor; i = inactive; u = inconclusive; x = no result given; ! = not confirmed by another sample; [ ] = another dose, or the depositor's remark. Most compounds without a hit are left out; they make up all but 2.7% or so of the library. Calls come from the whole dose curve; as a rule, active = well fitted curve in the direction sought with a large enough effect; inconclusive = small, poorly fitted or top-dose-only effect, or another doubt; inactive = no such curve, though single readings can be large; an effect the other way counts as inactive or inconclusive. Potency is the fitted concentration of half-maximal effect.
SMILES,ATXN2 expr inh,12-LOX inh,S2 tox,TGFb SMAD3 inh,HepG2 tox
O=C(NCc1cccnc1)C1CCN(Cc2cc3ccccc3n2Cc2ccccc2)CC1,-9%,-3%,i,u,-55%
O=S(=O)(c1ccc(F)cc1)c1snnc1-c1ccccc1,14µM*,9%,u,u,-29%
COc1cc(NC(=O)Nc2nc(C(N)C3CCCCC3)cs2)cc(OC)c1OC (configuration not stated),u,-17%,u,u,11µM*
O=C(Cc1ccc(F)cc1)N1CCC(c2nn(-c3ccc(Cl)cc3)c(=O)[nH]2)CC1,x,28µM*,x,x,x
Clc1ccc(-c2cnc3n2C[C@H](CNCc2ccc4c(c2)OCO4)OC3)cc1,x,40µM*,x,x,x
O=C(Cn1c(-c2ccccc2)cc2ccccc21)NCCC(=O)N1CCCC1,x,0%,x,x,x
CNC(=O)c1cc(=O)n(CC(=O)Nc2ccccc2)c2ccccc12,x,5%,x,x,x
Cc1ncc(-c2ccnc(Nc3ccc(S(C)(=O)=O)cc3)n2)n1C(C)C,3.4µM*,-16%[57.4 µM],x,x,x
O=C(COc1ccc(/C=N/NC(=O)c2cc3ccccc3o2)cc1Br)Nc1ccccc1,u,u,10µM*,3.5µM*,-63%
CC(N1CCOC1=O)S(=O)(=O)c1ccccc1 (configuration not stated),-10%,35µM*,i,-2%,5%
CC(C)NC(=O)CSc1nc(C2CC2)nc2ccccc12,x,-25%,x,x,x
CCC(=O)OCCNc1cc(SCCC(=O)OC)c2nonc2c1[N+](=O)[O-],8%,u,i,u,-75%
Cc1ccc(N(CC(O)CN2CCCCC2)S(=O)(=O)c2ccc3ccccc3c2)cc1 (configuration not stated),x,-12%,x,x,x
Cc1ccc(C(O)(C(=O)NN(C(=O)c2ccccc2)c2ccccc2)c2ccc(C)cc2)cc1,1%,-7%,i,-3%,2%
O=S(=O)(Nc1nc2ccccc2nc1N1CCN(c2ncccn2)CC1)c1ccccc1,x,-22%,x,x,x
Cn1c2ccccc2c2nnc(SCc3ccc(F)cc3Cl)nc21,x,-11%,x,x,x
CC(=O)[C@@]1(O)Cc2c(O)c3c(c(O)c2[C@H](O[C@H]2C[C@H](N)[C@H](O)[C@H](C)O2)C1)C(=O)c1ccccc1C3=O,-74%,u,u,-44%,-131%
O=c1[nH]c2ccc(Cl)cc2c(-c2ccccc2)c1SC(=S)N1CCCCC1,-4%,u,i,-5%,-3%
COC(=O)C1=C(C)N(Cc2ccc(Br)cc2)C(=S)NC1c1ccc(OC)cc1 (configuration not stated),x,45µM*,x,x,x
CCCCc1ccc(NC(=O)COc2ncnc3ccccc23)cc1,x,-12%,x,x,x
COc1cccc(NC(=O)Cc2csc(COc3cccc(C)c3)n2)c1,-4%,-30%,u,-13%,1%
CCCCc1ccc(NC(=O)N2CCN(c3cc(C)nc4ccccc34)CC2)c(C)c1,18µM*,x,u,u,-23%
CCCc1ccc(OCCN)cc1,x,30%,x,x,x
CCCCC(=O)NC(c1ccccc1)c1ccc2cccnc2c1O (configuration not stated),u,-6%,i,u,-30%
Cc1nc2cc(Cl)ccc2cc1C(=O)NC1CCS(=O)(=O)C1 (configuration not stated),x,-15%,x,x,x
SMILES,ATXN2 expr inh,12-LOX inh,S2 tox,TGFb SMAD3 inh,HepG2 tox
Cc1cccc(NC(=O)CSc2nc(=O)n(Cc3cccnc3)c3c2CCC3)c1,-15%,-22%,i,18µM*,-33%
COc1ccc2ccccc2c1CN1CCSCC1,4%,1.6µM*,i,-21%,-12%
COc1ccccc1N1CCN([C@@H]2[C@H](O)[C@H](CO)O[C@@H]2CNC(C)C)CC1,x,20µM*,x,x,x
C=C(C)COc1ccc2c(=O)c(Oc3ccc(C(=O)OCC)cc3)c(C)oc2c1,x,39%,x,x,x
O=C1N[C@@H](c2ccccc2)COC(=O)[C@@H](Cc2ccc(F)cc2)C/C=C\C[C@H]1CC(=O)N(CCO)Cc1ccccc1,u,u,u,u,-34%
COc1cc(C)cc2oc(=O)c(CC(=O)Nc3ccc4c(c3)OCO4)c(C)c12,x,-28%,x,x,x
Cn1c(=O)[nH]c(=O)c2[nH]c(CN3CCN(c4cccc(Cl)c4)CC3)nc21,x,11%,x,x,x
O=C(CCc1ccccc1O)N/N=C/c1ccc(Sc2cccc3cccnc23)o1,-26%,0%,u,14µM*,-59%
O=C(C(=O)N1CCN(S(=O)(=O)c2ccc(C(F)(F)F)cc2)CC1)c1cccc(C(F)(F)F)c1,x,-4%,x,x,x
CCOc1ccc(NC(=O)c2nc(S(=O)(=O)Cc3ccc(C)cc3)ncc2Cl)cc1,x,-29%,x,u,13µM*
CCOc1ccc(-n2cc(C(=O)N3CCC(C)CC3)c3cc(OC)c(OC)cc3c2=O)cc1,1%,0%,i,13µM*,-36%
CCNC(=O)NC(=O)COC(=O)c1cc(-c2ccco2)nc2ccccc12,x,6.3µM*,x,x,x
C=CCn1c(-c2ccccn2)n[nH]c1=S,-12%,10µM*,u,-7%,-21%
COC(=O)c1ccc(NC(=O)c2nc(S(=O)(=O)Cc3ccccc3F)ncc2Cl)cc1,x,x,x,6.3µM*,13µM*
Cc1nc(C(F)(F)F)ccc1C(=O)N1CCC1(C)C(=O)NS(=O)(=O)c1cccc(F)c1 (configuration not stated),3%,45µM*,i,-1%,-2%
CN(CCC#N)C(=O)CNC(=O)C1CCCN(S(=O)(=O)c2ccc(Cl)cc2)C1 (configuration not stated),x,-19%,x,x,x
O=C(CNc1nc(Cl)nc2nc[nH]c12)NCCc1c[nH]c2ccc(F)cc12,x,3%,x,x,x
CC(C)Oc1ccc(C(=O)NC(=S)Nc2ccc(Cl)c(C(=O)O)c2)cc1,44%,10µM*,i,0%,2%
O=C(COC(=O)c1ccccc1)Nc1ncc([N+](=O)[O-])s1,19%,40µM*,i,-24%,-9%
O=C(O)c1c2c(nc3ccc(S(=O)(=O)N4CCC(C(=O)NCc5ccc(Cl)cc5)CC4)cc13)CCCC2,7%,25µM*,i,-1%,-2%
CCCCN(C)C(=O)C1CCN(CC(C)c2ccccc2)CC1 (configuration not stated),x,1µM*,x,x,x
O=c1[nH]nc(CNc2ccc(C(F)(F)F)cc2)c2ccccc12,x,1%,i,-11%,1%
CCOC(=O)C1=CN(Cc2cccc(F)c2)S(=O)(=O)NC1c1cccc(OC)c1 (configuration not stated),-5%,4%,i,3%,-9%
CCOC(=O)c1ccc(N2C(=O)c3n[nH]c(C)c3C2c2ccc(OCC)cc2)cc1 (configuration not stated),u,u,u,11µM*,-117%
CC[C@@]1(C(=O)OC)N[C@H](CN(C)C(=O)c2ccc(F)cc2)[C@@H]2C(=O)N(C)C(=O)[C@@H]21,3%,8.9µM*,i,1%,-10%
Cc1ccc(CN2CCC(CNC(=O)Nc3cn(CC(C)C)c(=O)c4ccccc34)C2)cc1 (configuration not stated),x,45µM*,x,x,x
N#Cc1ccccc1S(=O)(=O)N1CCC(C(=O)NCCc2cccs2)CC1,x,35%,x,x,x

# Screens (PubChem BioAssay)
